{"source": "PubChem BioAssay (EPA / NIEHS)", "key": {"[1]": {"target": "human Serotonin, 5-Hydroxytryptamine Receptor 7 (5HT7), HTR7 (gene 3363) (UniProt P34969)", "sequence (P34969 whole entry, looked up)": "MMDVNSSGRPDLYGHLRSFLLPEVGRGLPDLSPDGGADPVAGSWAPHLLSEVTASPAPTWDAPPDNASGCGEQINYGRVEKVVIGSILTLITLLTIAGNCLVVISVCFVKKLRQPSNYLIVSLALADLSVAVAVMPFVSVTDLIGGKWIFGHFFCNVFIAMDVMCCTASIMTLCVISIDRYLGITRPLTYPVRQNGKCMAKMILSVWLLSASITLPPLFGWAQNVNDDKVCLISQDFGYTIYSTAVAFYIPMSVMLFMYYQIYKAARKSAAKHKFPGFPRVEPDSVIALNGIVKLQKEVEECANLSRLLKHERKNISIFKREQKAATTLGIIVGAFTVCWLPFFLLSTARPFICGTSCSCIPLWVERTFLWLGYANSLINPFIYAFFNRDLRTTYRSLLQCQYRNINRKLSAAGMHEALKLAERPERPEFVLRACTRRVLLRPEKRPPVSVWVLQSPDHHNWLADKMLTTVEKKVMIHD", "experiment": "NVS_GPCR_h5HT7: NovaScreen (NVS) G Protein-Coupled Receptor Assay for human Serotonin, 5-Hydroxytryptamine Receptor 7 (5HT7) (AID 2283255);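 note: hits reduce specific radioligand binding relative to DMSO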", "procedure,_shortened": "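Filter-bound radioactivity counted after 1 h, with loss of specific radioligand binding fitted against DMSO. Membrane protein came from CHO cells expressing human 5HT7. Chemicals were tested first at 25 uM in duplicate, then in concentration series if active.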"}, "[2]": {"target": "human Adrenergic, Alpha 2A Receptor (Adra2A), ADRA2A (gene 150) (UniProt P08913)", "sequence (P08913 whole entry, looked up)": "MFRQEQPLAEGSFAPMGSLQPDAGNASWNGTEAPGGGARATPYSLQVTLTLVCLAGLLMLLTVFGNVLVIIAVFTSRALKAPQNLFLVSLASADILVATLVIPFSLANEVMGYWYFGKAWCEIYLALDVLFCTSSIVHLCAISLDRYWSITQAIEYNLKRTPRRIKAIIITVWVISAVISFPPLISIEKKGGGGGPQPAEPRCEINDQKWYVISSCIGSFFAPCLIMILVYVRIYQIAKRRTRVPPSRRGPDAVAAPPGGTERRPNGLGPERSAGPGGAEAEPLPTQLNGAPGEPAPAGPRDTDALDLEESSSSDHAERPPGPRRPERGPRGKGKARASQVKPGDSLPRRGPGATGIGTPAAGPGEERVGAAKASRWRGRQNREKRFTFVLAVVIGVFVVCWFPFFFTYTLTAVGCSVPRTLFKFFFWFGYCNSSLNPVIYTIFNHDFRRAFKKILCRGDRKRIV", "experiment": "NVS_GPCR_hAdra2A: NovaScreen (NVS) G Protein-Coupled Receptor Assay for human Adrenergic, Alpha 2A Receptor (Adra2A) (AID 2283257)", "procedure,_shortened": "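Displacement of a specific radioligand from HT29 membrane protein was counted by filter scintillation after 1 h. Compounds were screened in duplicate at 25 uM, and actives were retested in concentration series. Fitting was positive-direction against DMSO.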"}, "[3]": {"target": "human Adrenergic, Alpha 2c Receptor (Adra2C), ADRA2C (gene 152) (UniProt P18825)", "sequence (P18825 whole entry, looked up)": "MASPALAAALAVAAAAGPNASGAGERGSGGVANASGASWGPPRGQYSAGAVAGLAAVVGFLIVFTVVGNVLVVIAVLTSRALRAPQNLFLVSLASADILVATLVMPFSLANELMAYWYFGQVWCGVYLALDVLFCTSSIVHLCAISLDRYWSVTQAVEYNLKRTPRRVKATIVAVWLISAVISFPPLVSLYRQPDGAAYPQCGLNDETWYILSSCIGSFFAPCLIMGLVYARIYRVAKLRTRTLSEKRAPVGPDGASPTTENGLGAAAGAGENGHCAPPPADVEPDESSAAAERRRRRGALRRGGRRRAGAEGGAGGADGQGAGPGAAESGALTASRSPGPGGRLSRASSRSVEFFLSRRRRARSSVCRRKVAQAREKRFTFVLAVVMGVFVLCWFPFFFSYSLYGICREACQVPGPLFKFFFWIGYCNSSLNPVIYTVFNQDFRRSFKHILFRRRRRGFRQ", "experiment": "NVS_GPCR_hAdra2C: NovaScreen (NVS) G Protein-Coupled Receptor Assay for human Adrenergic, Alpha 2c Receptor (Adra2C) (AID 2283259)", "procedure,_shortened": "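Screened first in duplicate at 25 uM, with actives then run as concentration series. Membranes from Sf9 cells were exposed for 1 h, and displacement of radioligand was counted after filtration, using DMSO as baseline.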"}, "[4]": {"target": "human Adrenergic, Beta 3 Receptor (Adrb3), ADRB3 (gene 155) (UniProt P13945)", "sequence (P13945 whole entry, looked up)": "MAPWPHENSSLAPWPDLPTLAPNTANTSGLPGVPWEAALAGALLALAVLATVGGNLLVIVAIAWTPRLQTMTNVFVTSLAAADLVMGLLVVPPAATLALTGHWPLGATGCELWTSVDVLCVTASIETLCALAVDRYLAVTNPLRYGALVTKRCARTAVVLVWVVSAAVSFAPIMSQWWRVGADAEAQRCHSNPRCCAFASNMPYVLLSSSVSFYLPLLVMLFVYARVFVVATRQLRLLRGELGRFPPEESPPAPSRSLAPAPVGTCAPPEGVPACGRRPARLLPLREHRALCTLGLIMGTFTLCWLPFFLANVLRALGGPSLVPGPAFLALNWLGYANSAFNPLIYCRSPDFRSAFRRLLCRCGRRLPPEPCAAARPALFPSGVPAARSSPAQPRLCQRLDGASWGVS", "experiment": "NVS_GPCR_hAdrb3: NovaScreen (NVS) G Protein-Coupled Receptor Assay for human Adrenergic, Beta 3 Receptor (Adrb3) (AID 2283262)", "procedure,_shortened": "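A cell-free filter binding assay read by scintillation counting, with displacement of a specific radioligand measured after 1 hour. The receptor source was SK-N-MC extracts (cells pretreated with isoproterenol and 8-bromo-cAMP). Compounds were first tested at 25 uM in duplicate and then in concentration series.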"}, "[5]": {"target": "human Dopamine Receptor D4.4 (DRD4.4), DRD4 (gene 1815) (UniProt P21917)", "sequence (P21917 whole entry, looked up)": "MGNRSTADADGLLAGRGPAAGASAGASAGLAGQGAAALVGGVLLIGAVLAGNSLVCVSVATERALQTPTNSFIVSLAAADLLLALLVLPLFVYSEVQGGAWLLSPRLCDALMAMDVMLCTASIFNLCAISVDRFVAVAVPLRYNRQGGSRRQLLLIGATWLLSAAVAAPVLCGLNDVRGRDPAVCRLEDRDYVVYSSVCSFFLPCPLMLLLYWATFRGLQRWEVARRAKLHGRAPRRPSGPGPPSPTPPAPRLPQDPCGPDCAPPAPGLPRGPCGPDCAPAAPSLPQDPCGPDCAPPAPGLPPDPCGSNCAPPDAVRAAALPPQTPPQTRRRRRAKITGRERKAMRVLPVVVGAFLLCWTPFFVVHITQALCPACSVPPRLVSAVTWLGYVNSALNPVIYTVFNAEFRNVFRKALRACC", "experiment": "NVS_GPCR_hDRD4.4: NovaScreen (NVS) G Protein-Coupled Receptor Assay for human Dopamine Receptor D4.4 (DRD4.4) (AID 2283264)", "procedure,_shortened": "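Filter-binding assay with a tritiated or iodinated ligand, cell-free receptor prepared from CHO, 1 hour. Loss of bound radioactivity versus DMSO; single 25 uM duplicate screen, then concentration-response for actives.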"}, "[6]": {"target": "human Adrenergic, Beta 1 Receptor (Adrb1), ADRB1 (gene 153) (UniProt P08588)", "sequence (P08588 whole entry, looked up)": "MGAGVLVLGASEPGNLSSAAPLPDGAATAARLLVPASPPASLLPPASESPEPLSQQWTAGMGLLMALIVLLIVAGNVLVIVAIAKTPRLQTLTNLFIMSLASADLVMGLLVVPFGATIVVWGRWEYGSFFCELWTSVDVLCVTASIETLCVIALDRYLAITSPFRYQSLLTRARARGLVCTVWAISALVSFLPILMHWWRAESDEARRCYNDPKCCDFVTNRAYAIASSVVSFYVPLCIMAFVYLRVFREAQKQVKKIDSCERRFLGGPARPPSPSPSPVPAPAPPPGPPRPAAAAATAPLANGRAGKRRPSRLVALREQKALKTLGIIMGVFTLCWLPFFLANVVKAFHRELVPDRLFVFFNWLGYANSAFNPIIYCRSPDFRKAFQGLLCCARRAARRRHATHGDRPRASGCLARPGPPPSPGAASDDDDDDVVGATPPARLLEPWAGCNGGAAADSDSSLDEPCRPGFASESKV", "experiment": "NVS_GPCR_hAdrb1: NovaScreen (NVS) G Protein-Coupled Receptor Assay for human Adrenergic, Beta 1 Receptor (Adrb1) (AID 2283258)", "procedure,_shortened": "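Membranes/protein extracted from human neuroepithelioma cells, radioligand competition binding read by filtration and scintillation 2 h post-dose. Single 25 uM duplicate screen, then concentration-response follow-up; DMSO as negative control.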"}, "[7]": {"target": "Beta-2 adrenergic receptor (Homo sapiens) (UniProt P07550)", "sequence (P07550 whole entry, looked up)": "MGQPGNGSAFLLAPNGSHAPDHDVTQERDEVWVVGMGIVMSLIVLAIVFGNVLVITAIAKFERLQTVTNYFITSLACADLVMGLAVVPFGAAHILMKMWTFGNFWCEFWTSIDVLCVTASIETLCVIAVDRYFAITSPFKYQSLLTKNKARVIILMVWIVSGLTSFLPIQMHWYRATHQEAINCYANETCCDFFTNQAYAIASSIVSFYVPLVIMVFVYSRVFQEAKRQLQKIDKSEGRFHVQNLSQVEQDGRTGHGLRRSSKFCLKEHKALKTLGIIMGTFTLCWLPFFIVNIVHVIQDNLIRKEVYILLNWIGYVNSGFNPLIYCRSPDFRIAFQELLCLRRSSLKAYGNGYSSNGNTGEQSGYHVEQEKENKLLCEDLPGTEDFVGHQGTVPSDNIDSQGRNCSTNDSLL", "experiment": "NVS_GPCR_hAdrb2: NovaScreen (NVS) G Protein-Coupled Receptor Assay for human Adrenergic, Beta 2 Receptor (Adrb2) (AID 2283261)", "procedure,_shortened": "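Compounds screened in duplicate at 25 uM, then actives in concentration series. Human beta-2 receptor from CHO material, cell-free; radioligand displacement after 1 h measured by filtration and scintillation against DMSO baseline.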"}, "[8]": {"target": "Type-1 angiotensin II receptor (Homo sapiens) (UniProt P30556)", "sequence (P30556 whole entry, looked up)": "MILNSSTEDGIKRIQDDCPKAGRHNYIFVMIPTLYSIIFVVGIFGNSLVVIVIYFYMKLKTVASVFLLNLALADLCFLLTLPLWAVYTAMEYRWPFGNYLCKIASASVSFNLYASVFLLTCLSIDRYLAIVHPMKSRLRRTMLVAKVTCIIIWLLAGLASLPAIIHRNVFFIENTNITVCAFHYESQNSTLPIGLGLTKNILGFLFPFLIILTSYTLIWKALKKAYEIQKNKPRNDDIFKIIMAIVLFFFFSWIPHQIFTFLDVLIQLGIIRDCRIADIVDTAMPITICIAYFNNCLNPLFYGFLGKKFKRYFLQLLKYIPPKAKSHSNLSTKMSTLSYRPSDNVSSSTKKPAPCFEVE", "experiment": "NVS_GPCR_hAT1: NovaScreen (NVS) G Protein-Coupled Receptor Assay for human Angiotensin II receptor type 1 (AT1) (AID 2283263)", "procedure,_shortened": "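Hits from a 25 uM duplicate screen (threshold e.g. 30% inhibition) were run in concentration-response with 50 uM top concentration. Displacement of specific radioligand from KAN-TS membrane preparations measured after 3 h by filter scintillation, DMSO as baseline.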"}, "[9]": {"target": "human Adenosine A2a Receptor (AdoRA2a), ADORA2A (gene 135) (UniProt P29274)", "sequence (P29274 whole entry, looked up)": "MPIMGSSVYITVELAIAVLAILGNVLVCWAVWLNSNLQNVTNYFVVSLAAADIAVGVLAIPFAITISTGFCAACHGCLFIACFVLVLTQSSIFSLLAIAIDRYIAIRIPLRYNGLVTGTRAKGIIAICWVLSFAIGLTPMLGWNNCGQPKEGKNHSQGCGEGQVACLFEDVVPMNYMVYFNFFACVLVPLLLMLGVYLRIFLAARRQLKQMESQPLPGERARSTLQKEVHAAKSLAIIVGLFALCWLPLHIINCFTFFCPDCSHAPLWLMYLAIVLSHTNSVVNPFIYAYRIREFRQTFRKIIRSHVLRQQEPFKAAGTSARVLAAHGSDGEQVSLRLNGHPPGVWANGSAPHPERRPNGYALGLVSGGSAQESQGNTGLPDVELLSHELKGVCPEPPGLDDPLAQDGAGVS", "experiment": "NVS_GPCR_hAdoRA2a: NovaScreen (NVS) G Protein-Coupled Receptor Assay for human Adenosine A2a Receptor (AdoRA2a) (AID 2283256)", "procedure,_shortened": "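Compounds screened in duplicate at 25 uM, with actives followed up in concentration series, for displacement of a radioligand from HEK293-derived receptor protein. Bound counts read by filter scintillation at 1.5 hours, DMSO as baseline.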"}, "[10]": {"target": "human Endothelin Receptor Type A (ETA), EDNRA (gene 1909) (UniProt P25101)", "sequence (P25101 whole entry, looked up)": "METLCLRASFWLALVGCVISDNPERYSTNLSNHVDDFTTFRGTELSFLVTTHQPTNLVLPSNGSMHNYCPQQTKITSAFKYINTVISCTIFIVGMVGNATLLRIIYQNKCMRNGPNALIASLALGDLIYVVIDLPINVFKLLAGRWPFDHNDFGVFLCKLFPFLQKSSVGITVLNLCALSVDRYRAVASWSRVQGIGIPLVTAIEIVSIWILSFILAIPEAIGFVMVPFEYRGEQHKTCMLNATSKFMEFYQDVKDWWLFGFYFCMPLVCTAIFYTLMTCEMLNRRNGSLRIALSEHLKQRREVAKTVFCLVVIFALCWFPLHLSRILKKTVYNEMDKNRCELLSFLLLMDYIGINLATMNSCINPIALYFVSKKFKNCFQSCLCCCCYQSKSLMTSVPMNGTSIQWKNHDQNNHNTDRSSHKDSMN", "experiment": "NVS_GPCR_hETA: NovaScreen (NVS) G Protein-Coupled Receptor Assay for human Endothelin Receptor Type A (ETA) (AID 2283265)", "procedure,_shortened": "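Binding of radioligand to membrane protein extracted from SH-SY5Y cells was read by filtration and scintillation after 3 h. Compounds were screened at 25 uM in duplicate, with hits followed up in singleton concentration series to 50 uM.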"}}, "note": "Results filed as inconclusive are left out. Active and inactive are the calls of the source. Rule for the calls: active = hit-call score of the fitted dose curve at least 0.9, where 1 is the maximum; inconclusive = response in the unintended direction; inactive = score below 0.9."}
{"smiles": "CSc1ccc(Oc2ccc(S(N)(=O)=O)cc2CN(C)C)cc1C", "values": [{"measurement": "AC50", "setting": "[1]", "value": "12.5 µM (active)"}, {"measurement": "AC50", "setting": "[2]", "value": "0.263 µM (active)"}, {"measurement": "AC50", "setting": "[3]", "value": "5.83 µM (active)"}, {"measurement": "outcome", "setting": "[4]", "value": "inactive"}, {"measurement": "AC50", "setting": "[5]", "value": "25 µM (active)"}]}
{"smiles": "CC(C)c1cccc(C(C)C)c1", "values": [{"measurement": "outcome", "setting": "[6]", "value": "inactive"}]}
{"smiles": "CCCCCCCCCCCCCCOS(=O)(=O)O", "values": [{"measurement": "AC50", "setting": "[1]", "value": "16.5 µM (active)"}, {"measurement": "AC50", "setting": "[6]", "value": "5.22 µM (active)"}, {"measurement": "AC50", "setting": "[3]", "value": "2.99 µM (active)"}, {"measurement": "AC50", "setting": "[7]", "value": "15.4 µM (active)"}, {"measurement": "outcome", "setting": "[8]", "value": "inactive"}, {"measurement": "AC50", "setting": "[5]", "value": "13.3 µM (active)"}]}
{"smiles": "CCCCC(CC)COC(=O)CCCCCCCC(=O)OCC(CC)CCCC", "note": "(stereo unspecified)", "values": [{"measurement": "outcome", "setting": "[6]", "value": "inactive"}]}
{"smiles": "Nc1nc(Cl)nc2c1ncn2[C@H]1C[C@H](O)[C@@H](CO)O1", "values": [{"measurement": "AC50", "setting": "[9]", "value": "13.1 µM (active)"}]}
{"smiles": "O=C(O)c1[nH]n(-c2ccc(S(=O)(=O)O)cc2)c(=O)c1N=Nc1ccc(S(=O)(=O)O)cc1", "values": [{"measurement": "outcome", "setting": "[1]", "value": "inactive"}, {"measurement": "outcome", "setting": "[3]", "value": "inactive"}, {"measurement": "AC50", "setting": "[5]", "value": "16.5 µM (active)"}]}
{"smiles": "CCc1nc(N)nc(N)c1-c1ccc(Cl)cc1", "values": [{"measurement": "AC50", "setting": "[1]", "value": "4.76 µM (active)"}, {"measurement": "AC50", "setting": "[2]", "value": "4.81 µM (active)"}, {"measurement": "outcome", "setting": "[7]", "value": "inactive"}, {"measurement": "AC50", "setting": "[5]", "value": "5.9 µM (active)"}]}
{"smiles": "CC(C)(C)c1ccccc1", "values": [{"measurement": "outcome", "setting": "[1]", "value": "inactive"}]}
{"smiles": "O=C(N[C@@H](c1ccccc1)[C@@H]1CCCCN1)c1cccc(C(F)(F)F)c1Cl", "values": [{"measurement": "AC50", "setting": "[1]", "value": "8.16 µM (active)"}, {"measurement": "outcome", "setting": "[4]", "value": "inactive"}, {"measurement": "outcome", "setting": "[5]", "value": "inactive"}]}
{"smiles": "COc1ccc(OC(F)(F)F)cc1CN[C@H]1CCCN[C@H]1c1ccccc1", "values": [{"measurement": "AC50", "setting": "[2]", "value": "13.4 µM (active)"}, {"measurement": "AC50", "setting": "[3]", "value": "10.6 µM (active)"}, {"measurement": "AC50", "setting": "[4]", "value": "20.5 µM (active)"}]}
{"smiles": "CCN(CC)CCOc1ccc(C(=C(Cl)c2ccccc2)c2ccccc2)cc1", "values": [{"measurement": "AC50", "setting": "[1]", "value": "3.31 µM (active)"}, {"measurement": "AC50", "setting": "[9]", "value": "11.6 µM (active) [middle of 4 runs]"}, {"measurement": "AC50", "setting": "[3]", "value": "1.58 µM (active)"}, {"measurement": "AC50", "setting": "[7]", "value": "18.2 µM (active)"}, {"measurement": "outcome", "setting": "[4]", "value": "inactive"}, {"measurement": "AC50", "setting": "[5]", "value": "17.3 µM (active)"}, {"measurement": "AC50", "setting": "[10]", "value": "29.1 µM (active)"}]}
{"smiles": "CCCCCCCCCC[N+](C)(C)[O-]", "values": [{"measurement": "outcome", "setting": "[4]", "value": "inactive"}]}
